# From PubChem BioAssay
# Most compounds without a hit are left out; they make up all but 4.5% or so of the library.
# hcDAF12 agonist – H. contortus DAF-12 nuclear receptor activators, primary screen, cell-based, luminescence, HEK293, lit1-tk-luc reporter. AID 652067, 2013. HEK293 hcDAF-12 lit1-tk-luc reporter; 0% DMSO, 100% Δ7-dafachronic acid. activation, % at 6.8 µM. hit rate 1.4% among 370,000;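 active = activation above the mean of all tested compounds plus 3 SD, cut at about 5.5% in these data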;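 note: 100% = response to 3 µM Δ7-dafachronic acid high control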
# FXN GAA850 act – FXN promoter activators, primary screen, cell-based, luciferase luminescence, HEK293 lucGAA850; AID 540364, 2011; HEK293 lucGAA850 FXN promoter luciferase reporter, 24 h; percent of 10 µM SAHA response; activation, % at 6 µM; hit rate 0.56% among 360,000;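 active = activation above the average of all compounds screened plus 3 SD, cutoff fixed separately per campaign, cut at about 7.5% in these data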;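 note: 0% = DMSO wells and 100% = 10 µM SAHA wells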
# DAX1 inh-1 – DAX1 (NR0B1) inhibitors on StAR promoter, primary screen, cell-based, luminescence, SF-1 (NR5A1), full-length DAX-1; HEK293T StAR-luciferase reporter, SF-1/DAX-1 repression relief; inhibition, % at 6.8 µM; hit rate 1.1% among 370,000; AID 652010, 2013;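 active = inhibition above the mean over all tested compounds plus 3 SD, cut at about 3.6% in these data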;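 note: 0% = DAX-1 cells with DMSO and 100% = cells lacking DAX-1 with DMSO; higher inhibition means more luminescence from relief of DAX-1 repression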
# hgDAF12 agonist – H. glycines DAF-12 receptor agonists, primary screen, cell-based, luminescence, HEK293, GAL4 fusion, UAS-luciferase; activation, % at 6.8 µM; hit rate 1.8% among 370,000; Nuclear hormone receptor DAF-12 (Heterodera glycines), GAL4 fusion; AID 687014, 2013; HEK293 GAL4-hgDAF12 UAS-luciferase reporter, agonist luminescence; normalized to butyrate control;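 active = activation above a cutoff set at the mean of all screened compounds plus 3 SD, cut at about 10% in these data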;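 note: 0% = DMSO wells and 100% = sodium butyrate wells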
# ssDAF-12 act – S. stercoralis DAF-12 nuclear receptor activators, primary screen, cell-based, luminescence, HEK293, GRIP1 co-expression, lit1-tk-luc | Nuclear hormone receptor DAF-12 (Strongyloides stercoralis) | HEK293 ssDAF-12/GRIP1 lit1-tk-luc reporter; % of 3 µM dafachronic acid response | activation, % at 6.8 µM | hit rate 1% among 370,000 | AID 652126, 2013;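 active = activation above the mean over all tested compounds plus 3 SD, cut at about 0.9% in these data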;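 note: 0% = DMSO-only wells and 100% = 3 µM delta7-dafachronic acid wells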
# DAX1 inh-2 – DAX1 (NR0B1) inhibitors, primary screen, cell-based, HEK293, Gal4-DAX1, luciferase luminescence; Nuclear receptor subfamily 0 group B member 1 (Homo sapiens), P51843; HEK293 Gal4-DAX1 luciferase reporter; inhibition, % at 6.75 µM; hit rate 0.99% among 340,000; AID 504766, 2011;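 active = inhibition above the mean over all tested compounds plus 3 SD, cut at about 4.2% in these data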;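 note: 0% = DAX1-transfected cells with DMSO and 100% = empty-vector control cells with DMSO; inhibition shows as a rise in luminescence from relieved DAX1 repression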
# Target sequence (P51843 207-470 limits assumed): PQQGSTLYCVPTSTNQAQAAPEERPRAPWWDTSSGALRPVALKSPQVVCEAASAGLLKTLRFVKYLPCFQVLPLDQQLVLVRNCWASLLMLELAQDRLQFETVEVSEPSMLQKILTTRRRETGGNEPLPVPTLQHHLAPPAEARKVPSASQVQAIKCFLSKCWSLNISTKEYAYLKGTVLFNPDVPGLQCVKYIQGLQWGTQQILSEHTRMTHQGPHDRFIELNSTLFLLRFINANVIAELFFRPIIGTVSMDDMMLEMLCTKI
# Numbers without * were called inactive; . = no result shown.
SMILES,hcDAF12 agonist,FXN GAA850 act,DAX1 inh-1,hgDAF12 agonist,ssDAF-12 act,DAX1 inh-2
O=C(Nc1cccc2ncccc12)c1cc2ccccc2o1,-1,-2,-1,0,-1,0
Cc1cccc(NC(=O)CSc2nc3c([nH]c4ccccc43)c(=O)n2C)c1,6.0*,-2,1,5,1,-1
CC(C)C[C@H](NC(=O)OC(C)(C)C)C(=O)N[C@@H](CO)[C@H](O)[C@@H]1C[C@@H]1C(=O)N1CCCC1,-1,0,0,-2,-1,1
NC(=O)c1sc(=S)n(-c2ccc(Br)cc2)c1N,6.5*,3,-1,1,0,1
CCC[C@H]1[C@@H](NC(=O)c2cccc(Cl)c2)CC[C@@]23CCCN2C(=O)CCC[C@@H]13,-1,.,.,-2,-1,.
Oc1ccc(/C=N/Nc2ccc3ccccc3c2)c(O)c1,5,0,2,4,1,0
Cc1cc(C(=O)COC(=O)c2cccn2C)c(C)n1Cc1ccco1,3,-2,4.1*,5,-1,-4
CN1CCN(c2ccncc2S(=O)(=O)N2CCCCC2)CC1,0,0,0,1,-1,4.9*
O=C(Nc1cccc(C(=O)Nc2ccc(Cl)cn2)c1)c1ccccc1,-2,0,0,0,-1,-1
O=C(Nc1ccccc1)NC1CCCCCCC1,4,3,1,8,0,.
C=CCn1c(SCC(C)=O)nnc1-c1ccc2ncccc2c1,-1,0,0,-2,-1,4.9*
Cc1cc(Br)ccc1SCC(=O)OC/C(O)=C(\C#N)c1nc2ccccc2[nH]1,3,1,-1,6,1.1*,1
O=C1CCCC(c2ccccc2)N1 (stereo unspecified),-2,1,1,-2,-2,5.2*
CC(C)C[C@@H](C(=O)NC1CCN(Cc2ccccc2)CC1)N1C(=O)N2CCc3c([nH]c4ccccc34)[C@@]2(C)C1=O,3,-8,1,-1,0,-1
Cc1ccc(S(=O)(=O)NN2C(=O)c3ccccc3NC2c2ccccn2)cc1 (stereo unspecified),-1,1,1,-2,-1,0
COc1cccc(NC(=O)Cc2ccccc2)c1,4,0,1,8,0,2
Cc1nc2nc(C)c(NS(=O)(=O)c3ccc(Cl)cc3)c(=O)n2[nH]1,6.4*,1,0,4,0,0
CC1CCc2c(sc(NC(=O)COC(=O)C3CCCO3)c2C#N)C1 (stereo unspecified),0,2,0,3,-1,1
N#Cc1ccc(-c2nc3c4ccccc4ccn3c2Cc2cccc(Cl)c2)cc1,3,.,0,11*,-1,.
COc1cccc(N2CCN(C(=O)Cn3c(=O)oc4ccccc43)CC2)c1,1,2,0,1,-2,4.3*
Cc1ccc(C2NNC(=O)C2NC(=O)c2ccccc2)cc1 (stereo unspecified),1,5,1,5,-1,4.5*
COc1cc(CN2CCC(Cc3ccccc3)CC2)cc(OC)c1OC,-1,0,0,1,-2,5.1*
CCn1c2ccccc2c2nnc(SCCN3CCOCC3)nc21,-2,2,-1,1,-1,-1
CSc1nc2ccc(NC(=O)c3ccc(Cl)s3)cc2s1,0,6,4.1*,2,-1,1
CN1CCN(c2ccc(NC(=O)c3sc4ccccc4c3Cl)cc2)CC1,1,1,1,11*,-1,3
SMILES,hcDAF12 agonist,FXN GAA850 act,DAX1 inh-1,hgDAF12 agonist,ssDAF-12 act,DAX1 inh-2
COc1cccc(NC(=O)c2cccc(OC)c2OC)c1,0,3,2,12*,0,1
CCOC(=O)c1cc(C(=O)Nc2ccccc2F)nn1C,5,4,3,13*,0,1
CCOC(=O)c1ccc(NC(=O)CSc2nnc(-c3cc(-c4ccccc4)n[nH]3)n2N)cc1,3,.,-2,3,-2,.
CC(C)c1cc(C(C)C)c(S(=O)(=O)NCC(=O)N2CCN(c3ncccn3)CC2)c(C(C)C)c1,-2,.,-1,3,-1,.
Cc1ccc2cccc(NC(=S)NC(=O)c3ccccc3)c2n1,5.7*,6,0,2,1.0*,-1
Cc1ccc(NCCC(=O)c2cccs2)cc1Cl,4,2,1,12*,0,1
CN1N=C2c3ccccc3CCCC2C1c1ccc(F)cc1 (stereo unspecified),5.6*,2,0,2,0,2
c1ccc(Cc2nc3ccccc3s2)cc1,5.8*,1,-1,8,0,2
CC(CNC(=O)COc1ccc2c(c1)OCO2)c1ccccc1 (stereo unspecified),0,0,-2,0,-1,0
Cc1nc(NC(=O)c2cnccn2)ccc1Br,3,7,1,11*,0,4.2*
Cc1cc(NC(=O)CSc2nc(C(C)C)nc3sc4c(c23)CCCC4)no1,0,3,1,2,1.3*,0
Cc1ccc(C(=O)COC(=O)c2cccc([N+](=O)[O-])c2)s1,1,2,1,4,-1,0
COc1ccc(C(=O)O/N=C(\N)c2ccc(Cl)cc2)cc1,-2,4,0,6,-1,2
O=C(CCN1C(=O)NC2(CCCC2)C1=O)Nc1cccc(S(=O)(=O)N2CCOCC2)c1,0,1,-1,1,-1,1
Cc1cc(C(=O)Nc2ccc(Br)cc2)cs1,5.6*,2,3.9*,9,0,1
COc1ccc(Cl)cc1NC(=O)CN(C)C(=O)CCSc1ccc(C)cc1,-3,0,-1,2,-2,0
